In the library only some 1.8% were active in any assay of this set; here they are far more common.
UHRF1 binding – blocks human UHRF1 binding to methylated DNA. Q96T88. UHRF1 binding to methylated oligo, TR-FRET. inhibition, % at 4.4 µM. 370,000 compounds, 0.75% hits. AID 687016; in the data active means inhibition above about 21%;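 further: UHRF1 SRA domain binding a hemimethylated CpG hairpin DNA probe; 0% = median of test compound wells and 100% = reference inhibitor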
UBC13 polyUb – human UBC13 polyubiquitination inhibition; inhibition, % at 20 µM; 330,000 compounds, 0.47% hits; P61088; UBC13 polyubiquitin chain formation, TR-FRET; in the data active means inhibition above about 45%, passing the limit was not always enough
Neddylation inh – blocks human cullin neddylation. TR-FRET cullin neddylation, biochemical. 360,000 compounds, 0.58% hits. calls only at 25 µM; in the data active means inhibition above about 36%
MBD2 DNA inh – inhibitors of human MBD2 binding to methylated oligonucleotide. 370,000 compounds, 0.31% hits. AID 686964. TR-FRET. Q9UBB5. inhibition, % at 4.4 µM; in the data active means inhibition above about 13%
* marks the source's active call; other numbers are inactive results; i = inactive; . = no result given; + = active, no number.

SMILES	UHRF1 binding	UBC13 polyUb	Neddylation inh	MBD2 DNA inh
COc1ccc(S(=O)(=O)N2CCOCC2)cc1NC(=O)CN(C)Cc1c(F)cccc1Cl	24*	-5	i	4
CCc1c(C)c2c(C)nn(-c3ccccc3)c2[nH]c1=O	-2	10	i	-2
COC(OC)C(C)NC(=O)NC(=O)c1ccccc1Cl (centres undefined)	-2	-4	i	-5
COC(=O)C1=C(C)N(Cc2ccccc2)C(=NCc2ccccc2)N[C@H]1c1ccccc1	0	32	i	-1
O=C(COC(=O)c1ccc(S(=O)(=O)N2CCCC2)cc1)NCCc1ccc(F)cc1	-2	-9	i	-3
O=C(CSc1ccc2nnc(-c3ccccn3)n2n1)Nc1ccccc1	-2	-2	i	4
COc1ccc2oc(C(=O)OCC(=O)N(C)CC(=O)Nc3ccc(F)cc3)c(C)c2c1	0	7	+	-1
CC1(C)CC(=O)C2=C(C1)OC1=C(C(=O)CC(C)(C)C1)C2(C)C	.	4	.	.
O=C(Cc1ccc([N+](=O)[O-])cc1)Nc1ccc2c(c1)C(=O)NC2=O	-3	6	i	2
COc1ccccc1CC(=O)Nc1ccc(O)cc1C(=O)O	3	10	+	-1
CSCC[C@H](NC(=O)OC(C)(C)C)C(=O)N/N=C/c1cccc2nccnc12	-3	-16	i	0
Cn1nc(C(=O)Nc2ccc(S(=O)(=O)N3CCCC3)cc2)ccc1=O	0	2	i	4
C#CCOCCOCCOCCNc1nc(N2CCN(C(=O)CCCCCCCCCCNC(=O)[C@H](CCCN=C(N)N)n3cc(C[C@@H](C)CC)nn3)CC2)nc(N2CCN(C(=O)CCCCCCCCCCNC(=O)[C@@H]([C@H](C)CC)n3cc(CCCCCN)nn3)CC2)n1	.	122*	.	.
CCC(C)Sc1cccc(-c2nc3ccccn3c2NCc2ccccc2)c1 (centres undefined)	1	25	.	-1
C=CCn1c(NC(=O)c2ccccc2Cl)c(C#N)c2nc3ccccc3nc21	13	-29	.	18*
COc1ccc(-c2cc(C(=O)N3CCCCCC3)c3ccccc3n2)c(OC)c1	14	3	+	2
C[C@@H]1CN(c2c(F)c(F)c3c(=O)c(C(=O)O)cn(C4CC4)c3c2F)C[C@H](C)N1	2	3	+	-1
Cc1noc(C)c1COC(=O)c1ccc(-c2nc3ccccc3s2)s1	2	37	i	-1
Nc1ccccc1O	.	3	i	.
O=C(O)CCn1c(-c2ccccc2)cc2ccccc21	-1	4	+	-3
O=C(CSCc1ccco1)c1ccc(Cl)s1	.	-6	.	.
Cc1ccc2nc3c(c(C(=O)O)c2c1)CCC3	21*	-6	i	-3
O=c1c2c(nc3c(-c4ccccc4)c[nH]n13)CCC2	-1	16	.	4
Cc1nnc2ccc(N3CCCCC3)nn12	-4	1	i	-7
Clc1ccc2nc(-c3cccc(Br)c3)c(Cc3ccccc3)n2c1	21*	.	i	3
SMILES	UHRF1 binding	UBC13 polyUb	Neddylation inh	MBD2 DNA inh
c1ccc(CCc2nc(-c3ccc(-n4cccc4)cc3)no2)cc1	0	9	i	-5
COc1cccc(C(=O)NC2CCCc3c2cnn3-c2ccc(C)c(C)c2)c1OC (centres undefined)	0	-1	i	0
C=CC(=O)Nc1cccc(Oc2nc(Nc3ccc(N4CCN(C)CC4)cc3OC)ncc2Cl)c1	1	.	.	-1
C=CCn1c(SCC(=O)Nc2nc(C)cs2)nnc1C(CO)NC(=O)c1ccccc1 (centres undefined)	-1	6	i	1
CC(=O)c1cccc(OCc2cc(C(=O)NC3CCN(Cc4ccccc4)CC3)no2)c1	21*	6	i	9
COc1cc(-c2nc(C(=O)NCC3CCCO3)cc3c2[nH]c2ccccc23)cc(OC)c1OC (centres undefined)	-2	13	+	-1
O=S(=O)(c1ccc2nc(N3CCN(c4ccc(F)cc4)CC3)ccc2c1)N1CCCCC1	24*	6	i	12
COc1ccc(CCNC(=O)C2=CC=CN3CCS(=O)(=O)N=C23)cc1	-1	3	i	0
O=C(Nc1ccc(S(=O)(=O)Nc2ncccn2)cc1)c1cccc(S(=O)(=O)N2CCCC2)c1	-1	-2	i	-4
COC(=O)c1ccc2nc(-c3ccco3)c(Cc3ccccc3OC)n2c1	26*	.	.	16*
COc1ccc(-c2ccnc3cc(C(=O)O)nn23)cc1	-1	25	+	-1
CCc1ccc(S(=O)(=O)Nc2ccc(-c3ccc4nncn4n3)cc2)s1	23*	4	i	0
O=C1c2ccccc2-c2onc3ccc(N4CCCC4)c1c23	23*	.	i	1
COc1cc(C2=NOC(C(=O)Nc3c(C)n(C)n(-c4ccccc4)c3=O)C2)cc(OC)c1OC (centres undefined)	24*	-3	i	13
CCOc1ccc2[nH]c3c(NCCO)ncnc3c2c1	0	0	.	1
O=C1OCC2=C1C(c1ccc(F)cc1)c1cc3c(cc1N2)OCO3 (centres undefined)	1	.	+	-1
CC(C)(C)C(=O)Nc1ccccc1C(=O)Nc1cc(Cl)ccc1Cl	1	8	i	2
CCCN(CC(=O)Nc1ccccc1C)C(=O)c1ccc(-c2ccc(C(C)=O)cc2)o1	.	5	+	.
CC(C)CCN(CCC(C)C)C(CO)(CO)CO	22*	1	i	11
Cc1ccc2cccc(OC(=O)/C=C\c3ccccc3)c2n1	27*	-8	i	6
COc1ccc(OC)c(/C=C2\S/C(=N/NC(=O)c3ccc4ccccc4c3)NC2=O)c1	-5	.	+	0
Cc1cc(=O)oc2cc(OCC(=O)N3c4ccccc4CC3C)ccc12 (centres undefined)	2	-3	i	0
Cc1ccc(NC(=O)NC(=O)N(C(C)C)S(C)(=O)=O)nc1	-2	.	+	0
Nc1ccccc1SCC1CSc2nc3ccccc3c(=O)n21 (centres undefined)	-1	6	i	-6
COC(=O)c1ccc2nc(-c3cccc(Cl)c3)c(Cc3ccccc3OC)n2c1	21*	.	i	7

Screens from PubChem.
